From PubChem BioAssay (NCATS) come the findings set out here.

The structures appear in SMILES notation. Records with an inconclusive call do not appear. Active and inactive are the calls of the source. Calls follow the shape of the dose curve; as a rule, active = well fitted inhibition curve with a large enough effect; inconclusive = small, poorly fitted or top-dose-only effect; inactive = flat fitted curve, though single readings scatter.

What all share (test): qHTS profiling for inhibitors of Plasmodium falciparum proliferation (AID 504749); also: nearly all actives have a fitted effect of over 60% in size
Holding throughout (conditions): P. falciparum in erythrocytes, SYBR Green DNA, 72 h; series mostly up to 28.7 µM
(In general: In qHTS, concentration-response curves come from the screen itself.)

One experiment deals with CP265. The procedure, abridged:
(§1)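 Quantitative HTS: compounds pinned into medium, infected erythrocytes added (0.3% parasitemia, 2.5% hematocrit), 72 h culture at 37 C under 5% CO2. Saponin/Triton lysis with SYBR Green I, overnight RT, then fluorescence read.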

Another experiment relates to CP266. The procedure, abridged: as §1
For another experiment, the system named is CP268. The procedure, abridged: as §1
In another experiment the test system is CP269. The method, boiled down:
as §1

For a further experiment, the system named is CP286. The procedure, abridged:
as §1

In a further experiment the test system is CP291. The procedure, abridged: as §1
The next experiment has as its system CP297. The method, boiled down:
as §1

The next experiment deals with CP305. The procedure, abridged:
as §1

A further experiment relates to CP315. The procedure, abridged: as §1
For another experiment, the system named is CP325. The method, boiled down: as §1
A further experiment has as its system CP329. The method, boiled down:
as §1

The subject of a further experiment is CP335. The method, boiled down: as §1
For another experiment, the system named is DFO2036. The method, boiled down: as §1
For the next experiment, the system named is DIV14. The method, boiled down:
as §1

The test system of the next experiment is DIV17. The method, boiled down: as §1
The test system of the next experiment is DIV30. The procedure, abridged:
as §1

For a further experiment, the system named is Dd2. The method, boiled down: as §1
The next experiment has as its system ECU. The method, boiled down:
as §1

The next experiment has as its system FAB9. The method, boiled down: as §1
The next experiment concerns GB4. The procedure, abridged:
as §1
Potency is read from the fitted curve at half-maximal effect.

Regarding `CCCCCCCCCCCCCC[N+](C)(C)C`, the Potency in the experiment on CP265 is 8.91 µM (active); with CP266, 10.7 µM (active); in the experiment with CP268, 8.49 µM (active); in the experiment on CP269 it was 5.36 µM (active); in the experiment with CP286 it was 2.51 µM (active); in the experiment with CP291 it was 4.78 µM (active). In addition, the Potency in the experiment with CP297 is 10.7 µM (active); in the experiment on CP305, 5.36 µM (active); in the experiment with CP315 it was 5.36 µM (active); in the experiment with CP325, 6.01 µM (active); in the experiment on CP329 it was 5.36 µM (active); in the experiment on CP335, 4.26 µM (active). Further, the Potency with DFO2036 is 4.47 µM (active); in the experiment with DIV14, 6.75 µM (active); in the experiment with DIV17 it was 7.57 µM (active); in the experiment on DIV30, 6.75 µM (active); in the experiment with Dd2, 6.31 µM (active); in the experiment on ECU it was 4.47 µM (active). Further, the Potency was 11.2 µM (active) in the experiment with FAB9 and 5.36 µM (active) in the experiment with GB4.

Take `CC(NCCC(c1ccccc1)c1ccccc1)c1ccccc1` (stereo unspecified): the Potency in the experiment with CP268 was 13.5 µM (active); with CP269, 16.9 µM (active); in the experiment on CP286 it was 3.98 µM (active); in the experiment on CP291, 13.5 µM (active); in the experiment on CP305, 13.5 µM (active); in the experiment on CP325, 15.1 µM (active). For the same compound, the Potency in the experiment on CP335 is 4.78 µM (active); in the experiment with DIV14 it was 5.36 µM (active); with DIV17 it was 6.01 µM (active); with DIV30, 8.49 µM (active); in the experiment on Dd2, 8.91 µM (active); in the experiment on ECU, 7.94 µM (active). Besides, the Potency in the experiment on GB4 was 15.1 µM (active).

For the compound `CCCCCCCCCCCCCCCC[N+](C)(C)Cc1ccccc1`, the Potency in the experiment on CP265 was 3.98 µM (active); with CP266, 9.53 µM (active); in the experiment on CP268, 12 µM (active); in the experiment on CP269 it was 7.57 µM (active); with CP286, 2.82 µM (active); in the experiment on CP291 it was 15.1 µM (active). For the same compound, the Potency in the experiment with CP297 was 13.5 µM (active); in the experiment on CP325, 9.53 µM (active); in the experiment on CP329 it was 10.7 µM (active); in the experiment on CP335 it was 12 µM (active); with DFO2036, 2.82 µM (active); in the experiment with DIV14, 8.49 µM (active). Besides, the Potency with DIV17 was 8.49 µM (active); in the experiment with DIV30, 15.1 µM (active); in the experiment on ECU, 3.16 µM (active); in the experiment on FAB9, 10 µM (active); with GB4 it was 5.36 µM (active).

Turning to `O=C(Nc1ccc(Cl)cc1)Nc1ccc(Cl)c(Cl)c1`, the Potency was 3.55 µM (active) in the experiment with CP265; 8.49 µM (active) in the experiment on CP266; 4.26 µM (active) in the experiment with CP268; 6.01 µM (active) in the experiment on CP269; 2.24 µM (active) with CP286; 4.78 µM (active) in the experiment on CP291. Besides, the Potency in the experiment with CP297 was 7.57 µM (active); in the experiment with CP305, 4.78 µM (active); in the experiment with CP325, 4.26 µM (active); in the experiment with CP329, 8.49 µM (active); with CP335, 3.38 µM (active); with DFO2036 it was 2.82 µM (active). For the same compound, the Potency is 1.35 µM (active) in the experiment on DIV14; 0.953 µM (active) in the experiment with DIV17; 1.69 µM (active) in the experiment with DIV30; 3.55 µM (active) with ECU; 5.01 µM (active) with FAB9; 2.39 µM (active) in the experiment on GB4. In addition, in the experiment on CP315, the Potency result is “inactive”.

As to `Nc1c2ccccc2nc2ccccc12`, the Potency was 13.5 µM (active) with CP266; 13.5 µM (active) with CP268; 13.5 µM (active) with CP269; 5.01 µM (active) in the experiment with CP286; 5.01 µM (active) in the experiment with DFO2036; 8.49 µM (active) in the experiment on DIV14. The Potency in the experiment on DIV17 was 7.57 µM (active); in the experiment on DIV30, 15.1 µM (active); in the experiment with Dd2 it was 12.6 µM (active); in the experiment with ECU it was 10 µM (active); with GB4 it was 10.7 µM (active).

For the compound `CN1CCCN(C(c2ccccc2)c2ccc(Cl)cc2)CC1` (stereo unspecified), the Potency with CP265 was 5.01 µM (active); in the experiment on CP286, 11.2 µM (active); with CP335, 12 µM (active); in the experiment on DIV14, 1.69 µM (active); with DIV17 it was 1.51 µM (active); in the experiment with GB4, 13.5 µM (active). Further, in the experiment with CP315, the Potency entry is “inactive”.

Take `O=S(=O)(O)c1ccc2nc(-c3ccccc3)[nH]c2c1`: the Potency entry in the experiment on CP265, in the experiment with CP266, in the experiment with CP268, with CP269, with CP286 and in the experiment on CP291 was “inactive” throughout. The Potency entry in the experiment on CP297, in the experiment with CP305, in the experiment on CP315, in the experiment on CP325, with CP329 and with CP335 was “inactive” in each case. Besides, the Potency entry in the experiment on DFO2036, in the experiment with DIV17, with DIV30, with Dd2, in the experiment with ECU and in the experiment with FAB9 was “inactive” in each case. Further, in the experiment on GB4, the Potency result is “inactive”.

As to `CCCCCCCCCCCCCCCC[n+]1ccccc1`, the Potency is 8.91 µM (active) with CP265; 13.5 µM (active) in the experiment on CP266; 9.53 µM (active) with CP268; 5.36 µM (active) with CP269; 2.51 µM (active) in the experiment with CP286; 6.01 µM (active) in the experiment on CP291. The Potency in the experiment on CP297 is 5.36 µM (active); in the experiment with CP305 it was 6.75 µM (active); in the experiment on CP325, 5.36 µM (active); with CP329, 7.57 µM (active); in the experiment on CP335, 6.75 µM (active); in the experiment on DFO2036, 5.62 µM (active). The Potency is 6.75 µM (active) in the experiment with DIV14; 6.75 µM (active) in the experiment on DIV17; 13.5 µM (active) with DIV30; 10 µM (active) in the experiment with Dd2; 7.08 µM (active) with ECU; 3.38 µM (active) in the experiment with GB4.

For `CN1CCC(Nc2ncc3ncnc(Nc4ccc(F)c(Cl)c4)c3n2)CC1`, the Potency in the experiment on CP286 is 11.2 µM (active); in the experiment on CP291 it was 15.1 µM (active); with CP335 it was 9.53 µM (active); in the experiment on DIV14, 10.7 µM (active); in the experiment on DIV17, 8.49 µM (active); in the experiment with Dd2, 7.94 µM (active). The Potency is 12.6 µM (active) with ECU and 13.5 µM (active) in the experiment with GB4. Further, the Potency result in the experiment with CP315 was “inactive”.

In the case of `O=[N+]([O-])c1ccc(O)c2ncccc12`, the Potency was 12.6 µM (active) in the experiment on Dd2 and 15.1 µM (active) in the experiment with GB4.

Consider `Nc1ncnc2nc[nH]c12`, for which the Potency entry in the experiment with CP265, with CP266, with CP268, in the experiment with CP269, in the experiment on CP286 and in the experiment with CP291 was “inactive” in each case. The Potency entry in the experiment on CP297, in the experiment on CP305, in the experiment with CP315, in the experiment on CP325, in the experiment with CP329 and in the experiment on CP335 was “inactive” throughout. Also, the Potency entry in the experiment on DFO2036, in the experiment with DIV14, in the experiment on DIV17, in the experiment on DIV30, with Dd2 and in the experiment with ECU was “inactive” each time. The Potency result with FAB9 and in the experiment with GB4 was “inactive” each time.

As for `Nc1ccc2cc3ccc(N)cc3nc2c1`, the Potency in the experiment on CP286 was 3.55 µM (active); in the experiment on CP335 it was 6.01 µM (active); in the experiment on DIV14, 6.01 µM (active); in the experiment with DIV17, 12 µM (active); in the experiment on FAB9 it was 8.91 µM (active); with GB4, 13.5 µM (active).
